Mdm2-MdmX inh: inhibitors of human Mdm2/MdmX interaction. 3% of 330,000 active. inhibition, % at 8 µM. SaOS-2 split-luciferase Mdm2/MdmX complementation, luminescence;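 active means inhibition of at least 50% at 8 µM in the primary screen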
Target sequence (O15151 whole entry, looked up): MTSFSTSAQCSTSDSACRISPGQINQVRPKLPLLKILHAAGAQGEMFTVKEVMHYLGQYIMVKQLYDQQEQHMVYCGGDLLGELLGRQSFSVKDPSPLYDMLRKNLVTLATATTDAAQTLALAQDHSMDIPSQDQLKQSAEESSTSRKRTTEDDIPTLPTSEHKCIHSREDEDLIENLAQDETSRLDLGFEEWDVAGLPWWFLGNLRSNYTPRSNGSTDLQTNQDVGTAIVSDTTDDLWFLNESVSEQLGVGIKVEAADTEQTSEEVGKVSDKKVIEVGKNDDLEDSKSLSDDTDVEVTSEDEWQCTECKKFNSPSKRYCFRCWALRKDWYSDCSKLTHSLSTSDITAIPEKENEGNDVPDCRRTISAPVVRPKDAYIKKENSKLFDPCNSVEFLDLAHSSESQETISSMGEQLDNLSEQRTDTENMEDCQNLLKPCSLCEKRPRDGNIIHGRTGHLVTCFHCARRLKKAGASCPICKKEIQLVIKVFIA
Target sequence (Q00987 whole entry, looked up): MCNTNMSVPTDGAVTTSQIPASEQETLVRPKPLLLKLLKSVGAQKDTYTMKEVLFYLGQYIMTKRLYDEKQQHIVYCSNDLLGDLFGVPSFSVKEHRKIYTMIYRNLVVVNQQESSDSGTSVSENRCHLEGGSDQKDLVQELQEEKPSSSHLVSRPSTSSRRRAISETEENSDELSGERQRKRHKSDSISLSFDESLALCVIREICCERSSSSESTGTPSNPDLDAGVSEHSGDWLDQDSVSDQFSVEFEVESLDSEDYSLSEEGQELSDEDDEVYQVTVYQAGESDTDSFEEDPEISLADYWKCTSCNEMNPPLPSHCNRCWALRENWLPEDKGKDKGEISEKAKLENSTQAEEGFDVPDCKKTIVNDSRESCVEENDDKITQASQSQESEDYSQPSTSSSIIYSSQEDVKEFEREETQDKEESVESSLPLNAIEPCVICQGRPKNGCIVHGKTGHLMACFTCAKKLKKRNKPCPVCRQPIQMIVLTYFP
Gli-Sufu antag: Gli-Sufu pathway antagonism; inhibition, % at 5 µM; Sufu-KO-LIGHT fibroblasts, Gli luciferase reporter luminescence; AID 588413; 0.74% of 340,000 active;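 active means inhibition above about 55%, limit read from the data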
697 NFkB inh: lowers PMA/ionomycin-induced NF-kB signal in 697 B cells | inhibition, % at 4 µM | 0.33% of 330,000 active | 697 B-cell NF-kB luciferase reporter, 16 h | AID 435022; in the data active means inhibition above about 35%
Shn3 inh set2: reduces Shn3 3'UTR luciferase signal in osteoblasts | Clone20 osteoblast Shn3 3'UTR firefly luciferase, 24 h | inhibition, % at 12.5 µM | 0.52% of 360,000 active | AID 588674;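 active means mean inhibition of at least 75% with every replicate also reaching 75%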
Jurkat NFkB inh: inhibitors of the PMA/ionomycin-induced NF-kB reporter in Jurkat cells; PMA/ionomycin-induced NF-kB luciferase reporter, luminescence; inhibition, % at 4 µM; 0.53% of 330,000 active; AID 435003; in the data active means inhibition above about 50%
Gli antag conf: confirmation of Gli-SUFU pathway antagonists; shares compounds with Gli-Sufu antag; Sufu-KO-LIGHT cells, Gli luciferase reporter, luminescence; inhibition, % at 5 µM; 40% of 2,500 active; AID 602428;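 active means mean inhibition at 5 µM reaching about 45%, limit read from the data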
Gli cytotox: cytotoxicity counter-screen for Gli-SUFU antagonists; shares compounds with Gli-Sufu antag; Sufu-KO-LIGHT cells cytotoxicity, ATP luminescence; cytotoxicity, % at 5 µM; 32% of 2,500 active; AID 651994;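 active means mean cytotoxicity at 5 µM above about 25%, limit read from the data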;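 further: cells exposed to compound overnight for roughly 16 to 18 hours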
Wnt3a counter: inhibits Wnt3a reporter, counter-screen for Gli-SUFU antagonists; shares compounds with Gli-Sufu antag; inhibition, % at 6.25 µM; 20% of 2,500 active; Wnt-LIGHT cells, Wnt3a-driven luciferase reporter, luminescence;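 active means mean inhibition above about 25%, limit read from the data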
Hits are given with their value; – = inactive; · = no result shown. Rows were chosen to be rich in hits. Some 3.8% of all compounds tested hit in one or more screens of this group.

SMILES	Mdm2-MdmX inh	Gli-Sufu antag	697 NFkB inh	Shn3 inh set2	Jurkat NFkB inh	Gli antag conf	Gli cytotox	Wnt3a counter
CSc1nnc(Cn2c(=O)sc3ccccc32)n1-c1ccccc1C	–	–	–	–	–	–	–	–
CCCS(=O)(=O)NC(=O)C1(C)CCCN(C(=O)c2cc(C)n(C(C)(C)C)n2)C1 (stereo not given)	·	·	·	–	·	·	·	·
CCN1CCN(Cc2ccc(C(=O)Nc3ccc(C)c(NCc4cnc(NC(=O)OC)cn4)c3)cc2C(F)(F)F)CC1	–	–	–	–	–	·	·	·
O=[N+]([O-])c1ccc(N/N=C/c2sc(N3CCOCC3)nc2-c2ccccc2)c(S(=O)(=O)Nc2ccccc2Cl)c1	·	69	·	87	·	81	–	60
Cc1cc(NC(=O)c2ccc(Br)o2)ccc1NC(=O)c1ccco1	–	–	–	–	–	·	·	·
CCOc1ccccc1NC(=O)COC(=O)c1c(CC)noc1C	–	67	–	–	–	–	–	–
CCC(C)(C)NC(=O)C(c1ccccc1Cl)N(C(=O)CCC(=O)Nc1cc(C)on1)c1ccc(NC(C)=O)cc1 (stereo not given)	–	–	–	–	–	–	28.3	–
Cc1cc(C)nc(/N=C(\N)Nc2ccccc2-c2ccccc2)n1	–	59.7	–	–	–	–	–	–
O=C(O)CSc1ncnc2scc(-c3ccccc3)c12	–	–	–	–	–	·	·	·
COc1ccc2c(c1)C(C)=CC(C)(C)N2S(=O)(=O)c1ccc(Br)cc1	·	59.1	·	–	·	58.1	57.6	–
CCC(C)NC(=O)Cn1cnc2sc(C)c(S(=O)(=O)N3CCCCC3)c2c1=O (stereo not given)	–	–	–	–	–	·	·	·
CCOC(=O)c1ccc2c(c1)n(CC)c(/C=C/N(C)c1ccccc1)[n+]2CC	–	83.3	–	–	–	85.5	30.7	33.5
CCOC(=O)CNC(=O)CSc1nnc(NC(=O)c2ccc(S(=O)(=O)N3CCOCC3)cc2)s1	–	–	–	–	–	·	·	·
CCOC(=O)C1(CCOc2ccccc2)CCN(Cc2ccc(OC)c(COC)c2)CC1	–	57	–	88	–	–	–	–
O=c1cc(-c2ccccc2Cl)oc2cc(O)cc(O)c12	–	–	–	–	–	·	·	·
CCOC(=O)CN1C(=O)/C(=C/c2ccccc2Br)Oc2ccccc21	–	57.2	–	–	–	–	–	–
OCc1ccccc1-c1cnc2cccnn12	·	·	·	–	·	·	·	·
O=C(CN1CCSCC1)c1c[nH]c2ccccc12	–	99.2	–	–	–	–	–	–
O=C(COC(=O)CC1CCCC1)Nc1ccc(Cl)cc1	–	–	–	–	–	·	·	·
CCN(CC)C(=O)CN(c1cc(Cl)ccc1OC)S(C)(=O)=O	–	–	–	–	–	–	–	–
O=c1oc(-c2ccccc2)cc2ccccc12	·	·	·	–	·	·	·	·
CCCN(CCC)CCNC(=O)c1cc2c(=O)n(C)c3ccccc3c2n1C	–	62.6	–	–	–	–	–	–
CC(C)(C)c1ccc(-n2ncc3c2CCCC3NC(=O)c2ccncc2)cc1 (stereo not given)	–	–	–	–	–	–	–	–
COc1ccc(S(=O)(=O)N2CCN(C(=O)CC3CC4CCC3C4)CC2)cc1 (stereo not given)	–	–	–	–	–	·	·	·
Cc1ccc([N+](=O)[O-])cc1N=Nc1c(C)[nH]n(C(N)=S)c1=O	–	–	–	–	–	·	·	·
SMILES	Mdm2-MdmX inh	Gli-Sufu antag	697 NFkB inh	Shn3 inh set2	Jurkat NFkB inh	Gli antag conf	Gli cytotox	Wnt3a counter
Cc1ccc2[nH]c(O)c(N=Nc3ccccc3[N+](=O)[O-])c2c1	·	–	·	–	·	·	·	·
CC(C)(C)OC(=O)NCCCCCO	–	–	–	–	–	·	·	·
Cc1ccc(S(=O)(=O)N2CCN(S(=O)(=O)c3ccccc3Br)C2=O)cc1	–	–	–	–	·	·	·	·
Cc1nnsc1C(=O)NC1CCCc2c1cnn2-c1ccccc1F (stereo not given)	–	–	–	–	–	45.2	–	29.4
Cc1cc[n+](C2=C([O-])c3ccccc3C(=O)/C2=N\S(=O)(=O)c2cccs2)cc1C	–	–	–	–	–	·	·	·
Cc1cc(NC(=O)CCC(=O)N(c2ccccc2)C(C(=O)NC(C)(C)C)c2ccccc2Cl)no1 (stereo not given)	–	–	–	–	–	·	·	·
Cc1cc[n+](C(C)C(=O)c2ccc(-c3ccccc3)cc2)cc1 (stereo not given)	–	81.7	–	–	–	74.8	26.5	–
NC(N)=NC(N)=Nc1ccc(SC(F)(F)F)cc1	–	67	–	–	–	72	28	94
Cc1cc(C)n(C(C)CC(=O)Nc2ccc(-c3ccno3)cc2)n1 (stereo not given)	–	55.9	–	–	–	–	–	–
COc1ccccc1Nc1nn2c(=O)c3ccc(C(=O)N4CCCC(C)C4)cc3nc2s1 (stereo not given)	–	–	–	–	–	·	·	·
CN1CCC(=C2c3ccccc3Sc3ccccc32)CC1	·	56	·	–	·	–	37	–
Cc1nnsc1C(=O)NC1CCCc2c1cnn2-c1ccc(C(C)(C)C)cc1 (stereo not given)	–	62.4	–	–	–	58.9	53.1	–
CCOc1ccc(NC(=S)N2CCC(N(C)CCN3CCOCC3)CC2)cc1	–	–	–	–	–	·	·	·
CCOC(=O)c1ccc(NC(=O)c2ccc[n+]([O-])c2)cc1	–	57.8	–	–	–	–	–	–
O=C(NCCOC(=O)c1ccccc1)c1ccccc1	–	–	–	–	–	·	·	·
O=C(NCc1cc2ccccc2[nH]1)C1CCC(=O)N(CCCN2CCCC2=O)C1 (stereo not given)	–	58.8	–	–	–	–	–	–
COc1ccc(C(=O)NC2CCCc3c2cnn3-c2ccccc2F)cc1OC (stereo not given)	–	55.6	–	–	–	–	–	–
CCCn1c2c(c(=N)c3c1CCC3)CCCC2	–	61.2	–	–	–	59.6	–	–
CC[C@]12c3[nH]c4ccc(OC)cc4c3CCN1C(=O)C(CC(=O)NCc1cccc(C(F)(F)F)c1)C[C@@H]2C(=O)N1CCN(C(=O)c2ccco2)CC1 (stereo not given in full)	–	–	–	–	·	·	·	·
COCCCNC(=O)c1ccc(Cn2c(=O)c3ccccc3n(Cc3ccccc3C)c2=O)cc1	–	–	–	–	–	·	·	·
O=S(=O)(c1ccc2ccccc2c1)N1CCN(C(=S)Nc2ccc(F)c(Cl)c2)CC1	–	98.8	–	–	–	–	–	–
COc1ccc(-n2c(SCC(=O)Nc3sc4c(c3C#N)CCCC4)nnc2-c2ccccc2OC)cc1	–	–	–	–	–	·	·	·
COc1ccc(C#Cc2ccc3c(c2)c(=O)c2ccccc2n3C)cc1	–	–	–	–	–	·	·	·

From PubChem BioAssay
